Reference: ChEMBL document CHEMBL3988442, “University of Dundee, Small-Polar-MMV Screening Library” (2021)

target: T1, Aspartate--tRNA(Asp/Asn) ligase (Mycobacterium tuberculosis (strain ATCC 25618 / H37Rv)) (UniProt P9WFW3); assay: Assay for Asp RNA synthetase-1 from Mycobacterium tuberculosis; format: functional; design: scale not given: direction of the effect not stated beside the values; details: 30 µM; further: in the data most compounds retested in dose-response had high values
T1 sequence (whole entry): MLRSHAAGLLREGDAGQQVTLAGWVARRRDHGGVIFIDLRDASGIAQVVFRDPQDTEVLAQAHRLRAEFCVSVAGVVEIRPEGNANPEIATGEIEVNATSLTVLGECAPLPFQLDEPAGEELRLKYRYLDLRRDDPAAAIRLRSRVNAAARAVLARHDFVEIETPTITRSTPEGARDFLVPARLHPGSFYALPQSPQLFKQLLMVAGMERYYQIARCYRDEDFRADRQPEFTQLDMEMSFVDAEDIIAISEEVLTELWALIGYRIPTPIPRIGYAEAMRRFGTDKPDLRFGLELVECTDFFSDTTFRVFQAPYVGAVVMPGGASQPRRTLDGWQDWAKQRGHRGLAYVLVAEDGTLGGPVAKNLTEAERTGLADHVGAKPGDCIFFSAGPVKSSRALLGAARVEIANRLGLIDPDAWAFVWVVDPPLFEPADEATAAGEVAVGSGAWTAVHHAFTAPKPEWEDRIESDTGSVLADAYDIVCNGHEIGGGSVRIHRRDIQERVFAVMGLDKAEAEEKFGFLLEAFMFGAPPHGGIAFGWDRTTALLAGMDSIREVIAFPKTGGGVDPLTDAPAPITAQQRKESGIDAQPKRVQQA

Row | SMILES | Percent Effect [%]
1 | CN(C)CCCNC(=O)c1cc(Br)c2c(c1)OCCO2 | 0.724
2 | CCN(C)c1ccc(C(=O)N(CCOC)Cc2ccccn2)cc1 | 2.13
3 | COC(=O)CCN1CCCC1c1ccccc1Cl (stereo not given) | 2.1
4 | O=C(NCC1CCOCC1)[C@H]1C[C@@H]2CCN(Cc3ccncc3)C[C@@H]2O1 | 2.48
5 | Cc1nc(C)n(CC2CN(CC(=O)Nc3cccnc3)CCO2)n1 (stereo not given) | -1.48
6 | CC1CCN(C(CNC(=O)CCn2cccn2)c2cccs2)CC1 (stereo not given) | -0.241
7 | COC(=O)c1sccc1S(=O)(=O)NCC1(O)CCOc2ccccc21 (stereo not given) | -2.1
8 | NC(=O)C1(CCCc2cccnc2)CCCN(c2ncccn2)C1 (stereo not given) | -0.456
9 | Cc1cc(NC(=O)Cn2cc(C#N)c(=O)c3cc(Br)ccc32)no1 | -2.42
10 | O=C(CCc1cc2n(n1)CCCN(C(=O)c1cccnc1)C2)NC1CC1 | -2.01
11 | O=C(NC1(c2nnn(CCO)n2)CCCC1)c1ccccc1 | -6.13
12 | COc1ccc(Cc2nnc(SC)o2)cc1OC | -2.13
13 | CCN(CC1CN(Cc2ncc(C)o2)CCO1)c1cccnn1 (stereo not given) | -1.34
14 | CCC(=O)N1CCC(Cc2ccccc2-c2ccccc2)(C(N)=O)C1 (stereo not given) | -7.87
15 | Cc1nn(C)cc1CNC(=O)c1cn(CCC2CCCCN2)nn1 (stereo not given) | -2.13
16 | Cc1noc(C)c1C(=O)N(C)Cc1nc(-c2ccccn2)no1 | -3.85
17 | Cc1cnn(C2CN(Cc3ccc4c(c3)OCCO4)C2)c1 | 2.19
18 | O=C(C1CC(=O)N(C2CCCC2)C1)N1CCN(CCn2cccc2)CC1 (stereo not given) | -2.4
19 | CCn1nc(CC(C)C)cc1C(=O)N1C[C@H](O)[C@@H](N2CCCCC2)C1 | -2.61
20 | O=C(NC1(c2nnn(Cc3ccncc3)n2)CCCC1)c1ccccc1 | -0.678

Row | SMILES | Percent Effect [%]
21 | COCc1nc2n(n1)CCCC2Nc1nc(C2CC2)ns1 (stereo not given) | 0.0804
22 | O=C(NCCc1cccc(O)c1)NC1CCN(c2ccccc2)C1=O (stereo not given) | -2.7
23 | COc1ccc(-c2nc(CN3CCOCS3(=O)=O)c(C)o2)cc1 | -1.67
24 | Cc1nc[nH]c1CN1C[C@@H]2CC[C@H](C1)N(C(=O)CCNS(C)(=O)=O)C2 | -4.9
25 | CC(C)CN1CCCn2nc(CNC(=O)c3cccnc3O)cc2C1 | -2.56
26 | O=C(COc1cccc(Br)c1)N1CCN(c2nccs2)CC1 | 1.41
27 | Cc1cnn(Cc2cc(F)ccc2F)c1NC(=O)NC1CC1 | -1.44
28 | CC(C)(C)OC(=O)NC(C)(C)c1noc(CN2CCCCC2)n1 | -0.448
29 | CN(Cc1ncc(C(C)(C)C)o1)C1CCCN(c2cccnn2)C1 (stereo not given) | 0.143
30 | CCN1CC2(CCN(CCOCCO)CC2)CC(c2ccccc2)C1=O (stereo not given) | -2.77
31 | CCCn1cc(C(=O)N(C)Cc2nc(-c3ccccn3)no2)c(C)n1 | -0.218
32 | CCc1nsc(NC2CCCn3nc(COC)nc32)n1 (stereo not given) | -2.56
33 | CCCC(NC(=O)c1cc(C)n(C2CC2)c1C)c1nnn[nH]1 (stereo not given) | -0.908
34 | CC(C)NC(=O)Nc1ccc(CNCc2cccc(C#N)c2)cc1 | 0.232
35 | CCC(=O)NCC(=O)NCc1cc(Br)ccc1OC(F)F | -1.92
36 | CC(C)N(C)Cc1nnc2n1CCCN(C(=O)c1ccco1)C2 | 1.27
37 | CCC(C(=O)NC)N(c1cccc(C)c1)S(C)(=O)=O (stereo not given) | -2.86
38 | Cc1ccsc1CNC(=O)NC1CCCc2c1cnn2CCO (stereo not given) | -1.99
39 | CC(C)(C)N1CC(C(=O)N2CCN(CCc3ccccc3)CC2)CC1=O (stereo not given) | 0.448
40 | CN1CCN(C(CNC(=O)CCn2cccn2)c2cccs2)CC1 (stereo not given) | -1.05

target: Shiga toxin 2 (Escherichia coli O157:H7) (UniProt P09385+P09386); assay: E. coli 0.157:H7 Shiga Toxin SOP - stx2 screening assay; format: functional; design: scale not given: direction of the effect not stated beside the values; details: 30 µM

Row | SMILES | Percent Effect [%]
41 | O=C(NCC1CCOCC1)[C@H]1C[C@@H]2CCN(Cc3ccncc3)C[C@@H]2O1 | -19.5
42 | Cc1nc(C)n(CC2CN(CC(=O)Nc3cccnc3)CCO2)n1 (stereo not given) | 2.66
43 | COC(=O)c1sccc1S(=O)(=O)NCC1(O)CCOc2ccccc21 (stereo not given) | 6.1
44 | NC(=O)C1(CCCc2cccnc2)CCCN(c2ncccn2)C1 (stereo not given) | -4.97
45 | O=C(CCc1cc2n(n1)CCCN(C(=O)c1cccnc1)C2)NC1CC1 | -9.98
46 | CCC(=O)N1CCC(Cc2ccccc2-c2ccccc2)(C(N)=O)C1 (stereo not given) | 6.14
47 | Cc1nc[nH]c1CN1C[C@@H]2CC[C@H](C1)N(C(=O)CCNS(C)(=O)=O)C2 | -0.862
48 | CN(Cc1ncc(C(C)(C)C)o1)C1CCCN(c2cccnn2)C1 (stereo not given) | -9.94
49 | CC(C)NC(=O)Nc1ccc(CNCc2cccc(C#N)c2)cc1 | -108
50 | CC(C)N(C)Cc1nnc2n1CCCN(C(=O)c1ccco1)C2 | -12.8
